This is an account of results in PubChem BioAssay (NCI).

About 83,000 compounds went through this panel and 20% of them were active in at least one assay; those are over-represented in the sample as a whole.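 A percent growth of 40 corresponds to 60% growth inhibition; 0 means no net growth; -100 means all cells died. Active threshold: below 10.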 Unmarked numbers belong to inactive results. Calls of active or inactive are those of the source.

Test in all cases: NCI-60 one-dose screen, 48 h (100 = growth as untreated, 0 = no growth, -100 = all killed)
Holding throughout (conditions): 10 µM unless noted

For experiment [1], the system named is SR leukemia.
For experiment [2], the system named is OVCAR-8 ovarian.
Experiment [3] relates to OVCAR-5 ovarian.
For experiment [4], the system named is OVCAR-4 ovarian.
The subject of experiment [5] is SK-OV-3 ovarian.
The test system of experiment [6] is IGROV1 ovarian.
Experiment [7] deals with OVCAR-3 ovarian.
Experiment [8] relates to HS 578T breast.
Experiment [9] concerns NCI/ADR-RES ovarian.

For the molecule `C[C@@H]1C[C@@H]([C@@H](CC2CC(=O)NC(=O)C2)OC(=O)CC(=O)c2ccccc2)C(=O)[C@@H](C)C1`, the growth in experiment [1] was 31.1%; in [2], 12.5%; in experiment [3], 16.8%; in experiment [4], 20.2%; in experiment [5], -3.27% (active); in experiment [6], -10.4% (active). Also, the growth in experiment [7] was 19.4%; in experiment [8], 19.4%; in [9] it was 10.3%.
`CCOC(=O)CNC(=O)C1(NC(=O)CNC(=O)OCc2ccccc2)CCCC1`: the growth in experiment [1] is 103%; in [2], 107%; in [3], 95.1%; in experiment [4], 106%; in experiment [5], 104%; in experiment [6], 117%. Besides, the figures for the growth in experiment [7], in [8] and in experiment [9] were 142%, 125% and 105%, respectively.
On to `Nc1ccc2c(c1)C(=O)c1cc(Cl)c(Cl)cc1-2`, for which the growth in [1] was 82%; in experiment [2] it was 92.3%; in experiment [3], 95.9%; in experiment [4] it was 89.9%; in experiment [5] it was 97.9%; in experiment [6], 94.6%. In addition, the growth was 110% in experiment [7], 105% in [8] and 97.3% in [9].
`CCCCCc1c(C)[nH]c(/C=C2\N=C(c3ccc[nH]3)C=C2Oc2ccc(Cl)cc2)c1C`: the growth in experiment [1] was -9.44% [100 µM] (active); in experiment [2] it was -21.5% [100 µM] (active); in [3], -3.17% [100 µM] (active); in experiment [4] it was 12.6% [100 µM]; in experiment [5] it was 1.44% [100 µM] (active); in experiment [6] it was 13.3% [100 µM]. Moreover, the growth is -96.2% [100 µM] (active) in experiment [7], 3.26% [100 µM] (active) in experiment [8] and 5.31% [100 µM] (active) in experiment [9].
On to `O=C(C(=O)N1CCOCC1)c1cn(CCCn2cc(C(=O)C(=O)N3CCOCC3)c3ccccc32)c2ccccc12`, for which the growth is 103% in [1]; 104% in [2]; 102% in experiment [3]; 109% in experiment [4]; 111% in [5]; 107% in experiment [6]. In addition, the growth was 119% in experiment [7] and 109% in experiment [9].
On to `COC(=O)[C@H](Cc1cnc[nH]1)NC(=O)[C@@H](NC(=O)Nc1cc(C(F)(F)F)cc(C(F)(F)F)c1)C(C)C`, for which the growth in experiment [1] is -37% [100 µM] (active); in experiment [2], -83.6% [100 µM] (active); in experiment [3], -82.7% [100 µM] (active); in [4], -85.1% [100 µM] (active); in [5], -100% [100 µM] (active); in experiment [6], -80.5% [100 µM] (active). Besides, the growth in experiment [7] is -100% [100 µM] (active); in experiment [9], 73.9% [100 µM].
For `O=C(CC1Sc2ccccc2NC1=O)NNc1cccc(Cl)c1Cl` (stereo not given), the growth is 61% in [1]; 82.7% in experiment [2]; 80.6% in [3]; 88.1% in [4]; 70.2% in experiment [5]; 82.1% in experiment [6]. The growth was 81.7% in experiment [7] and 96.7% in experiment [9].
Consider `CC1C(C)N(C(=O)CCl)c2ccccc2N1C(=O)CCl` (stereo not given), for which the growth was -29.6% (active) in experiment [1]; -20.8% (active) in [2]; -77.5% (active) in experiment [3]; -27.2% (active) in experiment [4]; -20.4% (active) in [5]; -54.6% (active) in [6]. In addition, the growth in experiment [7] is -91.1% (active); in experiment [8], -28.3% (active); in [9], -7.93% (active).
With `O=C1NC(=S)S/C1=C\c1cc(Br)ccc1O`, the growth in experiment [1] is 95.7%; in experiment [2] it was 103%; in experiment [3], 91.6%; in [4], 115%; in experiment [5], 91.3%; in experiment [6] it was 110%. For the same molecule, the figures for the growth in experiment [7] and in [9] were 103% and 102%, respectively.
For `CCC(=O)Nc1cc2c(cc1Cl)-c1ccccc1C2`, the growth is 101% in [1]; 98% in [2]; 85.5% in experiment [3]; 101% in [4]; 107% in experiment [5]; 86.4% in experiment [6]. Also, the values for the growth in [7], in experiment [8] and in experiment [9] were 106%, 111% and 90.1%, respectively.
`O=C(O)c1ccc2cccnc2c1O`: the growth in experiment [1] was 5.47% (active); in [2] it was 13.6%; in experiment [3], 24.2%; in [4] it was 17.7%; in experiment [5] it was -10.7% (active); in experiment [6], 5.01% (active). In addition, the growth in [7] is 1.49% (active); in experiment [9] it was -1.54% (active).
With `COC(=O)C1(NC(=O)CNC(=O)OCc2ccccc2)CCCC1`, the growth in [1] was 100%; in experiment [2], 106%; in [3], 103%; in [4], 98.3%; in experiment [5] it was 111%; in [6], 115%. Besides, the growth in experiment [7] was 149%; in experiment [8], 131%; in experiment [9], 111%.
Turning to `Cc1ccc2nc(SCC(=O)Nc3ccc(-c4nc5ccccc5s4)c(Cl)c3)[nH]c2c1`, the growth is 97.2% in experiment [1]; 110% in experiment [2]; 108% in experiment [3]; 112% in experiment [4]; 105% in experiment [5]; 100% in experiment [6]. Further, the results for the growth in [7], in experiment [8] and in experiment [9] were 111%, 110% and 107%, respectively.
Turning to `CCOC(CNCc1cc(C)c2[nH]c3ccccc3c2c1C)OCC`, the growth in experiment [1] was 77.4%; in experiment [2], 89.5%; in experiment [3] it was 99.3%; in experiment [4] it was 58.7%; in [5], 93.1%; in experiment [6], 83.9%. Further, the figures for the growth in experiment [7], in [8] and in experiment [9] were 83.9%, 84.6% and 77.2%, respectively.
For `CCOc1cc(/C=C/C(=O)CC(=O)/C=C/c2ccc(OC(=O)CNCCN(CC)CC)c(OCC)c2)ccc1OC(=O)CNCCN(CC)CC`, the growth in experiment [1] is -42.1% (active); in experiment [2], 4.23% (active); in [3] it was -34.5% (active); in experiment [4] it was 18.1%; in experiment [5], 32.6%; in experiment [6], -67.7% (active). Further, the values for the growth in experiment [7], in experiment [8] and in experiment [9] were 0.276% (active), 1.48% (active) and 16.3%, respectively.
